Experimental data taken from PubChem BioAssay (Tox21).
Results filed as inconclusive are left out. Calls of active or inactive are those of the source. Calls come from the whole dose curve.

Tests used:
[1] = molecular target: Acetylcholinesterase (Homo sapiens) (UniProt P22303); experiment: Acetylcholinesterase (AChE) small molecule antagonists: enzyme-based qHTS assay (AID 1347397); conditions: Potency: AChE enzyme activity inhibition; outcome: AChE enzyme activity inhibition; note: nearly all actives have a fitted effect of over 55% in size
Acetylcholinesterase (Homo sapiens), sequence (P22303 whole entry, looked up): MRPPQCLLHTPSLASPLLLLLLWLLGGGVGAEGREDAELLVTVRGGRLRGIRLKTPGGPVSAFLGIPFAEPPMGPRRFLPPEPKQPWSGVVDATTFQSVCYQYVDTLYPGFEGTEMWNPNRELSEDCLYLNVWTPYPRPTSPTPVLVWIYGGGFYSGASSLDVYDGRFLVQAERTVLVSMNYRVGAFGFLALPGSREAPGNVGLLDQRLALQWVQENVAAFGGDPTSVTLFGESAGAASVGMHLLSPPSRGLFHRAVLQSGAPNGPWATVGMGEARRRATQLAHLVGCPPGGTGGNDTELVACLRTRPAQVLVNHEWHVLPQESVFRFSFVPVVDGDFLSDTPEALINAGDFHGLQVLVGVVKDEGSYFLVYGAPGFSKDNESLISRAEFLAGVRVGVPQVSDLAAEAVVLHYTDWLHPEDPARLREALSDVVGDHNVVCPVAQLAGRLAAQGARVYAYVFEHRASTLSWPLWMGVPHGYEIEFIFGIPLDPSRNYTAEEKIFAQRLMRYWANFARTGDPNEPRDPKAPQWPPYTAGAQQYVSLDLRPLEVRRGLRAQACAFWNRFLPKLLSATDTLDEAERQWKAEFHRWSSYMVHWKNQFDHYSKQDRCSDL
Procedure, shortened: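 rhAChE 50 mU/mL (dispensed) + cpd or DMSO, 30 min RT; add DTNB/acetylthiocholine cocktail, 10 min RT; colorimetric thiocholine readout. qHTS, 1536-well format.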

[2] = molecular target: Acetylcholinesterase (Homo sapiens) (UniProt P22303); experiment: Acetylcholinesterase (AChE) small molecule antagonists: fluorescence cell-based qHTS assay (AID 1347398); conditions: Potency: AChE activity; outcome: AChE activity; note: nearly all actives have a fitted effect of over 50% in size
Procedure, shortened: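 Read-out is Thiolite Green fluorescence at Ex/Em = 490/520 nm, formed by reaction with thiocholine released when cellular AChE in SH-SY5Y cells hydrolyzes acetylthiocholine. Compounds were preincubated 30 min at 37 C before substrate.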

[3] = molecular target: Acetylcholinesterase (Homo sapiens) (UniProt P22303); experiment: Acetylcholinesterase (AChE) small molecule antagonists: enzyme-based qHTS assay with human liver microsomes (AID 1347399); conditions: Potency: qHTS inhibition; outcome: qHTS inhibition; note: nearly all actives have a fitted effect of over 60% in size
Procedure, shortened: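 Recombinant human AChE (50 mU/mL in the enzyme mix) and human liver microsomes (0.25 mg/mL final) were preincubated with compound and NADPH (0.25 mg/mL final) for 30 min at 37 C. Acetylthiocholine/DTNB was then added; thiocholine was read colorimetrically after 10 min at room temperature.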

Measured: Potency

CC(C)(C)c1cc(Cc2cc(C(C)(C)C)c(O)c(C(C)(C)C)c2)cc(C(C)(C)C)c1O
inactive: all assays above

C=C(C)[C@@H]1CC=C(C)CC1
inactive: all assays above

CCc1oc2ccccc2c1C(=O)c1cc(I)c(O)c(I)c1
inactive: all assays above

CCc1ccc(O)c(C(C)(C)C)c1
inactive: all assays above

CCC(C)(C)OC
inactive: all assays above

CC(C)OC(=O)CCCCC(=O)OC(C)C
inactive: all assays above

Cc1cc(C)c(C)c(O)c1
inactive: all assays above

CC(=O)OCC(=O)[C@@]1(O)CC[C@H]2[C@@H]3CCC4=CC(=O)C=C[C@]4(C)[C@H]3[C@@H](O)C[C@@]21C
inactive: all assays above

CC1(C)[C@H]2CC[C@]1(C)[C@H](O)C2
inactive: all assays above

Nc1ccc(Cl)c(N)c1
inactive: all assays above

CC(C)c1ccc(S(=O)(=O)O)cc1
inactive: all assays above

CCCCCC(C)N (centres undefined)
inactive: all assays above

OCCN1CCN(CCCN2c3ccccc3C=Cc3ccccc32)CC1
inactive: all assays above

CCOC(=O)[C@H](O)[C@@H](O)C(=O)OCC
inactive: all assays above

CCCCOC(=O)c1ccc(N)cc1
inactive: all assays above

CCCCCCCC(=O)[O-].CCCCCCCC(=O)[O-].[Zn+2]
inactive: all assays above

COc1cc(C(=O)NCCCCCC(=O)O)cc(OC)c1OC
inactive: all assays above

CCCCCCCCOCCC#N
inactive: all assays above
